Bioassay records from PubChem BioAssay.
The list is not random: actives were taken first. Their share in the collection is about 6.1%.
D1 potentiator: enhances dopamine response at the human D1 receptor; potentiation, % at 10 µM; HEK293 TREx D1 cells, calcium flux, dopamine EC20 potentiation; P21728; 360,000 compounds, 0.036% hits; in the data active = potentiation above about 30%
D1 antag: antagonists of human D1 dopamine receptor; P21728; HEK293 TREx D1 cells, calcium flux, dopamine EC80; stronger effect = lower value; activity change, negative = inhibition, % at 10 µM; 360,000 compounds, 3.2% hits; AID 504652; in the data active = activity change below about -30%
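After overnight tetracycline induction at 30 C, force-coupled D1 HEK293 cells took up a no-wash calcium dye at room temperature. Compounds were added and monitored 180 s, and the response to EC80 dopamine was then recorded.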
DRD3 antagonist: blocks the human D3 dopamine receptor. D3R cells, DiscoveRx beta-arrestin luminescence, antagonist mode; stronger effect = lower value. max response, negative = inhibition, %. 360,000 compounds, 2.5% hits; in the data active = max response below about -50%; inconclusive = no clear call, values can overlap the other calls
Target sequence (P35462 whole entry, looked up): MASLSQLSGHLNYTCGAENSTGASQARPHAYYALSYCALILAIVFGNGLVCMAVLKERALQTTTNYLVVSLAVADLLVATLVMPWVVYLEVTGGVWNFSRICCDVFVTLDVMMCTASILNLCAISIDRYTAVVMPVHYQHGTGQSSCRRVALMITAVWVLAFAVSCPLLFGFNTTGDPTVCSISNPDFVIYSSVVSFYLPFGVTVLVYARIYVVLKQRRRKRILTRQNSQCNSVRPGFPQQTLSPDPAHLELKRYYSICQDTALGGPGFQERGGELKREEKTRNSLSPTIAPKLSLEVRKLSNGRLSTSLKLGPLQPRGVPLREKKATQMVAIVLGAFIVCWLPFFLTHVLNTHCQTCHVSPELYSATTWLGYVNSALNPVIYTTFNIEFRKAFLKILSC
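Cells expressing the human receptor were seeded at 1500 cells/well, incubated overnight at 37 degrees C in 5% CO2, then exposed to library compounds with dopamine controls for 90 minutes at 37 degrees C before luminescent detection.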
D1 agonist: human D1 receptor agonism | P21728 | HEK293 T-REx D1 cells, calcium flux, agonist mode | activation, % at 2 µM | 360,000 compounds, 1% hits | AID 504660; in the data active = activation above about 30%
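Tetracycline-induced HEK293 TREx D1 cells, force-coupled to calcium signalling, were dye-loaded with a no-wash calcium kit. Compound was pin-added after a 10 s baseline. Fluorescence was read kinetically at 1 cycle/s for 180 s, with calcium rises flagged as agonism.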
D3 ag: agonists of human D3 dopamine receptor. P35462. D3R DiscoveRx beta-arrestin cells, luminescence, 90 min. max activation, %. 410,000 compounds, 0.58% hits. AID 652048; in the data active = max activation above about 30%
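Agonist mode: compounds and dopamine controls were applied to plated cells for 90 min at 37 degrees C after an overnight attachment at 1500 cells/well. Luminescent read-out followed 30 - 60 minutes at room temperature with DiscoveRx detection reagent.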
Hits are given with their value; 0 = inactive; ? = inconclusive; - = not tested or not shown.

SMILES | D1 potentiator | D1 antag | DRD3 antagonist | D1 agonist | D3 ag
COc1ccc(CNc2nc3ccccc3n2CCN2CCCCC2)c(OC)c1 | 0 | -41 | ? | 0 | 0
O=C(C1CCN(S(=O)(=O)c2cccc3nsnc23)CC1)N1CC=C(c2ccccc2)CC1 | - | - | 0 | - | 0
CCCCCCCCCCCCCCCCOCCOCCOCCOCCOCCOCCOCCOCCOCCOCCOCCOCCOCCOCCOCCOCCOCCOCCOCCOCCO | - | - | - | - | 0
CCc1ccccc1NC(=O)C1CCCN(c2ncnc3onc(C)c23)C1 (configuration not stated) | 0 | 0 | - | 0 | 0
CCOC(=O)C1CCN(CC(C)(C)NS(=O)(=O)c2ccc(Cl)cc2)CC1 | 0 | -31 | 0 | 0 | 0
Cc1c(Cl)cccc1NC(=O)c1ccc(NC(=O)N2CCSc3ncccc32)cc1 | 0 | 0 | - | 0 | 0
Cc1c(Cl)cccc1NC(=O)CCN1CCN(C)CC1 | 0 | 0 | 0 | 0 | 0
COc1ccc(-n2nnnc2C(CCSC)N2CCN(C/C=C/c3ccccc3)CC2)cc1 (configuration not stated) | - | - | -126.9 | - | 0
COc1ccccc1NC(=S)NNC(=O)c1nn(C)c(C)c1Br | 0 | 0 | 0 | 0 | 0
C#CCCOC(=O)N1C2=NC(C(=O)OC)=C(C(=O)OC)[C@@H]3N(C)c4ccccc4[C@]23C[C@H]1CO | - | - | 0 | - | 0
NC(=O)CC(NC(=O)Cc1cccc2ccccc12)c1ccc(NC2CCCCCCC2)c([N+](=O)[O-])c1 (configuration not stated) | 0 | 0 | -61.2 | 0 | 0
COC(=O)c1c(SC)nc2ccccc2c1OCc1cc(C)ccc1C | 0 | 0 | - | 31 | 0
Cc1cc(-c2ccc(S(=O)(=O)Nc3cc(Cl)ccc3C)s2)on1 | 0 | 0 | - | 0 | 0
O=C1C(Cl)=C(N2CCCCCC2)C(=O)N1c1ccc(Cl)cc1 | 0 | 0 | 0 | 0 | 0
CCC(=O)N1CCc2cc(Br)cc(S(=O)(=O)N3CCCC(C(=O)Nc4cccc(Cl)c4C)C3)c21 (configuration not stated) | 0 | 0 | - | 0 | 0
COc1cc(/C=C/c2ccc3cccc(O)c3n2)cc(Br)c1OC | 0 | 0 | -55 | 0 | 0
CCOC(=O)c1sc(NC(=O)c2cc(CC)on2)c(C(=O)OCC)c1C | 0 | 0 | - | 0 | 0
Cc1ccc(S(=O)(=O)C(CNS(=O)(=O)c2ccc(F)c(C(F)(F)F)c2)c2ccco2)cc1 (configuration not stated) | 0 | - | - | 0 | 0
CC(C)NC(=O)c1ccc(Cn2c(SCC(N)=O)nc3ccccc3c2=O)cc1 | 0 | 0 | - | 0 | 0
CCc1ccc2c(CN3CCC(C(=O)OC)CC3)cc(=O)oc2c1 | 0 | 0 | 0 | 0 | 100
COc1ccccc1CNC(=O)Cc1csc2nc(-c3ccccc3)cn12 | 0 | -35 | - | 0 | 0
Cc1cn([C@H]2C[C@H](O)[C@@H](CNCc3ccc(CN(C)S(C)(=O)=O)o3)O2)c(=O)[nH]c1=O | - | - | 0 | - | 0
COc1cccc(/C=C/c2ccc3cccc(O)c3n2)c1 | 0 | 0 | -56 | 0 | 0
Cc1ccc2scc(N3CCc4ccccc4C3)c(=O)c2c1 | 0 | 0 | - | 0 | 0
Cc1cc(NC(=O)Cc2ccccc2)cc(-c2nc3ccccc3o2)c1O | 0 | 0 | - | 0 | 0
SMILES | D1 potentiator | D1 antag | DRD3 antagonist | D1 agonist | D3 ag
Cc1ccc2cc(CCNC(=O)c3ccco3)c(=O)[nH]c2c1 | 0 | 0 | -103 | 0 | 0
CC(=O)Oc1oc(-c2ccccc2)nc1C=Nc1ccc(N(C)C)cc1 | 0 | 0 | 0 | 0 | 0
O=C(COC(=O)c1cc[n+]([O-])cc1)Nc1ccc(Br)cc1 | 0 | 0 | 0 | 0 | 0
COc1ccc(S(=O)(=O)Nc2cc(-c3cn4ccc(C)cc4n3)ccc2C)cc1OC | 0 | 0 | - | 0 | 0
O=C(NNC(=S)NCc1ccc(Cl)cc1)c1cccnc1 | 0 | -35 | 0 | 0 | 0
COc1cccc(-c2csc(N3CCN(C(=S)Nc4ccccc4OC)CC3)n2)c1 | 0 | -35 | 0 | 0 | 0
CCOc1ccc(S(=O)(=O)NCCc2sc3nc(-c4ccc(F)cc4)nn3c2C)cc1 | 0 | - | - | 0 | 0
CCSc1nnc(-c2sc3nnc(-c4ccccc4)c(-c4ccccc4)c3c2N)o1 | 0 | 0 | 0 | 109 | 0
CCOc1cccc(C(=O)Nc2c(C(=O)c3ccc(OC)cc3)oc3ccccc23)c1 | 0 | 0 | - | 0 | 32.6
CCOc1ccc(N/C(SC)=C(/C#N)C(N)=O)cc1 | 0 | -51.6 | -53.3 | 0 | 0
CCN(CC)c1ccc(/C=N/N2CCN(Cc3ccc(C)cc3)CC2)c(O)c1 | 0 | 0 | -59 | 0 | 0
Cc1ccc(-c2nc3ccccc3c(=O)n2NC(=O)c2cccs2)cc1 | 0 | 0 | -51 | 0 | 0
O=C(C1CCC(Cn2c(=O)c3sccc3n(Cc3ccc(F)cc3)c2=O)CC1)N1CCOCC1 (configuration not stated) | 0 | 0 | - | 0 | 0
O=C(N/N=C\c1cccc(F)c1)c1ccc(Cn2cc(Br)c([N+](=O)[O-])n2)o1 | 0 | 0 | -87 | 0 | 0
COCCOC(=O)c1c(C)n(S(=O)(=O)c2ccc(C)cc2)c2ccc(NS(=O)(=O)c3ccc(C)cc3)cc12 | 0 | 0 | - | 0 | 0
O=C1CC(c2cccc(O)c2)Oc2ccccc21 (configuration not stated) | 0 | -32 | 0 | 0 | 0
O=C(NCc1ccc(N2CCCC2=O)cc1)c1cc(COc2c(F)cccc2F)on1 | 0 | -32 | 0 | 0 | 0
CCOC(=O)N1CCc2c(sc3c2c(=O)n(Cc2ccccc2)c(=O)n3Cc2cc(C)ccc2C)C1 | 0 | 0 | - | 0 | 0
Cc1cccc(N2CCN(c3ccc4cc(S(=O)(=O)N5CCC(C)CC5)ccc4n3)CC2C)c1 (configuration not stated) | 0 | 0 | - | 0 | 0
CN(C)S(=O)(=O)c1ccc(S(=O)(=O)NCc2cccs2)cc1 | 0 | 0 | 0 | 0 | 0
COc1ccc(C(=O)OCCCN(C)C)cc1OC | 0 | 0 | 0 | 0 | 0
Cc1ccc(C(=O)Oc2ccccc2N2C(=O)C3CCC(C)CC3C2=O)cc1 (configuration not stated) | 0 | 0 | 0 | 0 | 0
Cc1ccc(NC(=O)Nc2ccccc2)cc1[N+](=O)[O-] | 0 | -33 | 0 | 0 | 0
O=[N+]([O-])c1ccc(Nc2ccc(F)cc2)nc1 | 0 | 0 | 0 | 0 | 0
O=C(NC(NC(=S)Nc1ccccc1C(=O)O)C(Cl)(Cl)Cl)c1cccc([N+](=O)[O-])c1 (configuration not stated) | 0 | 0 | -79 | 0 | 0
COc1ccc(C(c2nnnn2Cc2cccs2)N2CCN(c3ccccc3F)CC2)cc1OC (configuration not stated) | 0 | 0 | -81.5 | 0 | 0
CC(=O)Nc1c(C)nn(-c2ccccc2)c1N1CCC(C(=O)NCc2ccc(F)cc2)CC1 | 0 | 0 | - | 0 | 0
O=[N+]([O-])c1ccccc1NCCOc1ccccc1 | 0 | -44.2 | 0 | 0 | 0
